Measurements as given in PubChem BioAssay AID2284082 (EPA ToxCast).
Records with an inconclusive call do not appear. Active and inactive are the calls of the source. How the source made its calls: active means hit-call score of the fitted dose curve at least 0.9, where 1 is the maximum; inconclusive means response in the unintended direction; inactive means score below 0.9.

molecular target: human Akt2 (PKBbeta) AGC Kinase, AKT2 (gene 208) (UniProt P31751); assay: ERF_FR_ENZ_hAKT2: Eurofins (ERF) Enzymatic Radiometric [Km ATP] KinaseProfiler LeadHunter Assay for human Akt2 (PKBbeta) AGC Kinase
Sequence (P31751 whole entry, looked up): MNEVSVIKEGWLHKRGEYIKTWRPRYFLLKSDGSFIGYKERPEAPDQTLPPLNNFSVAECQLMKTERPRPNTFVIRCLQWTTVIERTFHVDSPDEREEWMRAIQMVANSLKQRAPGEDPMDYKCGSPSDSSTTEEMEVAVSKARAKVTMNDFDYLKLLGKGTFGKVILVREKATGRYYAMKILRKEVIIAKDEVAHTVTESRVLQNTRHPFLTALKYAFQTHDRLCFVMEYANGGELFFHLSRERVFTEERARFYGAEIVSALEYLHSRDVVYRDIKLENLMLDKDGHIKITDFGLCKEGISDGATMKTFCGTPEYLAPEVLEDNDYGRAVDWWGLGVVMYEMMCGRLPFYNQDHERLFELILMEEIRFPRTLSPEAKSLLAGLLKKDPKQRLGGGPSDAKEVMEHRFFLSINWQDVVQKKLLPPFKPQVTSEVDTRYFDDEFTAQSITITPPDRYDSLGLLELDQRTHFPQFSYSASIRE
Description: ERF_FR_ENZ_hAKT2 is a biochemical, single-readout assay that uses extracted gene-proteins in a cell-free assay. Measurements were taken 0.5 hour after chemical dosing in a 96-well plate. See Akt2 (PKBbeta) Human AGC Kinase Enzymatic LANCE Assay [Km ATP], Cerep.ERF_FR_ENZ_hAKT2 is an assay component calculated from the ERF_FR_ENZ_hAKT2 assay. It is designed to measure enzyme activity using a type of enzyme reporter as detected by fluorescence intensity with LANCE technology.Data from the assay component ERF_FR_ENZ_hAKT2 was analyzed at the assay endpoint, ERF_FR_ENZ_hAKT2, in the positive analysis fitting direction relative to DMSO as the negative control and baseline of activity. Using a type of enzyme reporter, loss-of-signal activity can be used to understand changes in enzymatic activity as they relate to gene AKT2. To generalize the intended target to other relatable targets, this assay endpoint is annotated to the kinase intended target family, where the subfamily is serine/threonine kinase.
PKBb (h) is incubated with 8 mM MOPS pH 7.0, 0.2 mM EDTA, 30 uM […], 10 mM MgAcetate and [g- 33P]-ATP (specific activity and concentration as required). The reaction is initiated by the addition of the Mg/ATP mix. After incubation for 40 minutes at room temperature, the reaction is stopped by the addition of phosphoric acid to a concentration of 0.5%. […]

Row | SMILES | outcome
1 | Oc1ccc(O)cc1 | inactive
